According to PubChem BioAssay:
Activity calls are given as the source filed them.

Key:
[1] = tested on: Human papillomavirus type 1a protein E7 (residues 44-93); assay: small molecules binding HPV E7 44-93 – biochemical, small-molecule microarray, residues 44-93, 635 nm fluorescence, primary screen (AID 1108); conditions: fluorescence 635 nm, higher = more signal;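 note: E7 fragment applied at 1 µg/mL in TBST for 1 h at 4 C; score combines spot fluorescence with its signal to noise ratio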
[2] = hepatitis C replication reporter changes, two-sided – Huh7 cells, luciferase reporter, HCV replication inhibitor project, primary screen (AID 1109); conditions: Huh7 HCV replicon luciferase reporter, 48 h; higher = more signal;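 note: huh7 hepatoma cells harbouring a luciferase neomycin HCV replicon reporter; luciferase luminescence as measure of HCV replicon replication; test concentration not given here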
[3] = biological target: Left-right determination factor 2 (Homo sapiens) (UniProt O00292); assay: small molecules binding LEFTY2 protein – biochemical, small-molecule microarray, 635 nm fluorescence scan, primary screen (AID 1110); conditions: higher = more signal
[4] = biological target: Calmodulin-1 (Homo sapiens) (UniProt P0DP23); assay: small molecules binding calmodulin-1 with EGTA – biochemical, small-molecule microarray, Cy5-labelled CALM1, profiling panel (AID 1111); conditions: Cy5-CALM1 binding fluorescence, higher = more signal;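 note: labelled calmodulin applied in Tris saline Tween buffer holding calcium plus EGTA and DTT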
[5] = biological target: Calmodulin-1 (Homo sapiens) (UniProt P0DP23); assay: small molecules binding Ca-loaded calmodulin-1 – biochemical, small-molecule microarray, Cy5-labelled CALM1, plus calcium, artefact control for SMM control-protein annotation, profiling panel (AID 1112); conditions: Cy5-CALM1 binding fluorescence, higher = more signal;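 note: score merges spot fluorescence with signal to noise from triplicate slides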
[6] = probe aWnt5a binding to arrayed compounds – biochemical, biotinylated probe, 635/667 nm fluorescence, primary screen (AID 1113); conditions: small-molecule microarray, higher = more signal;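 note: score merges 667 nm fluorescence intensity with signal-to-noise per printed feature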
[7] = probe aShh binding to arrayed compounds – biochemical, biotinylated probe, 635/667 nm fluorescence, primary screen (AID 1114); conditions: small-molecule microarray, higher = more signal;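 note: probe is biotin-labelled aShh protein from a stem cell growth factor screen; measures binding of labelled protein to compounds printed on the slide; score merges feature fluorescence at 667 nm with signal-to-noise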
[8] = probe aNog binding to arrayed compounds – biochemical, biotinylated probe, 635/667 nm fluorescence, primary screen (AID 1115); conditions: small-molecule microarray, higher = more signal;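 note: probe is biotinylated aNog protein used at 0.15 µg/mL for 1 h at 4 C; z-score combines 667 nm fluorescence of each spot with its signal to noise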
[9] = biological target: Torsin-1A-interacting protein 1 (Homo sapiens) (UniProt Q5JTV8); assay: compound microarray binding of lysate hLAP1 – cell lysate, small-molecule microarray, COS7 lysate, 635/667 nm fluorescence, primary screen (AID 1116); conditions: 635 nm fluorescence, higher = more signal
[10] = biological target: Alpha-bungarotoxin (Bungarus multicinctus) (UniProt P60615); assay: compounds binding labelled alpha-BTX control protein – biochemical, small-molecule microarray, Alexa647 label, 635/667 nm fluorescence, artefact control for SMM control protein annotation, profiling panel (AID 1117); conditions: alpha-BTX-A647 binding fluorescence, higher = more signal
[11] = biological target: Albumin (Bos taurus) (UniProt P02769); assay: compounds binding labelled BSA control protein – biochemical, small-molecule microarray, Alexa647 label, 635/667 nm fluorescence, artefact control for SMM control protein annotation, profiling panel (AID 1118); conditions: BSA-A647 binding, fluorescence 635 nm, higher = more signal;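 note: score merges 667 nm emission intensity and signal-to-noise per printed compound spot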
[12] = probe aXIP binding to arrayed compounds – biochemical, NeuroSMM set, 635/667 nm fluorescence, primary screen (AID 1119); conditions: small-molecule microarray, higher = more signal, called active from +8 up or from −8 down;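 note: probe is the protein aXip251-270 applied at 1 µg/mL to compound-printed slides; binding of probe to printed compounds measured as 667 nm fluorescence plus signal to noise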
[13] = probe aNOTCH3 binding on compound microarray – biochemical, small-molecule microarray, 635/667 nm fluorescence, primary screen (AID 1120); conditions: higher = more signal;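 note: probe is a biotin-tagged antibody raised against NOTCH3 rather than NOTCH3 protein; score merges spot fluorescence near 667 nm with spot signal to noise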
[14] = probe aNOTCH2 binding on compound microarray – biochemical, small-molecule microarray, 635/667 nm fluorescence, primary screen (AID 1121); conditions: higher = more signal;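 note: score merges feature fluorescence read at 667 nm with its signal to noise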
[15] = biological target: Carbonic anhydrase 2 (Homo sapiens) (UniProt P00918); assay: compounds binding carbonic anhydrase 2 – biochemical, small-molecule microarray, Alexa647-labelled CAII, profiling panel (AID 1122); conditions: CAII-A647 binding fluorescence, higher = more signal
[16] = COS7 lysate on small-molecule microarray, probe aHis, 635 nm (AID 1123); conditions: COS7 cell lysate, fluorescence, higher = more signal;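 note: z-score combines 667nm fluorescence intensity with signal-to-noise per printed compound spot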
[17] = probe aLAP1 signal on lysate-treated microarray – cell lysate, small-molecule microarray, COS7 lysate, primary screen (AID 1124); conditions: probe aLAP1, fluorescence, higher = more signal;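 note: lysate comes from COS7 cells expressing LAP1 and is applied at 0.3 µg/mL; score merges spot fluorescence near 667 nm with signal-to-noise over triplicate slides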
[18] = tested on: Sam68 (KHDRBS1); assay: compounds binding KHDRBS1 protein – biochemical, small-molecule microarray, 635 nm fluorescence, primary screen (AID 1125); conditions: higher = more signal;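 note: score merges 667 nm channel intensity with signal to noise over triplicate slides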
[19] = tested on: Chordin-like protein 2 (CHRDL2); assay: compounds binding chordin-like 2 – biochemical, small-molecule microarray, 635 nm fluorescence, primary screen (AID 1126); conditions: fluorescence 635 nm, higher = more signal;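 note: printed compound slides probed with Chrdl2 protein at 4 µg/mL for 1 h at 4 C; score merges 667 nm emission intensity with signal to noise over three replicate slides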
[20] = biological target: Concanavalin-A (Canavalia ensiformis) (UniProt P02866); assay: compounds binding concanavalin A lectin – biochemical, small-molecule microarray, Alexa647 label, 635 nm, artefact control for SMM control protein annotation, primary screen (AID 1127); conditions: ConA-A647 binding fluorescence, higher = more signal;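 note: z combines 667 nm emission intensity with signal-to-noise across three replicate slides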
Concanavalin-A (Canavalia ensiformis), sequence (P02866 whole entry, looked up): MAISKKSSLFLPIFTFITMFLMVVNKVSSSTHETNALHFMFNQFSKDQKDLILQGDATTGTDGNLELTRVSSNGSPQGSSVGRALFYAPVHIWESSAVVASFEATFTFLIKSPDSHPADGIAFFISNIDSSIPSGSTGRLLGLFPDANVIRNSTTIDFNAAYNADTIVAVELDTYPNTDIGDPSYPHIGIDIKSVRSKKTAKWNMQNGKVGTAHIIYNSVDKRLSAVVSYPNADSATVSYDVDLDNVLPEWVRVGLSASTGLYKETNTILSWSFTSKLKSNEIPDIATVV

Left-right determination factor 2 (Homo sapiens), sequence (O00292 whole entry, looked up): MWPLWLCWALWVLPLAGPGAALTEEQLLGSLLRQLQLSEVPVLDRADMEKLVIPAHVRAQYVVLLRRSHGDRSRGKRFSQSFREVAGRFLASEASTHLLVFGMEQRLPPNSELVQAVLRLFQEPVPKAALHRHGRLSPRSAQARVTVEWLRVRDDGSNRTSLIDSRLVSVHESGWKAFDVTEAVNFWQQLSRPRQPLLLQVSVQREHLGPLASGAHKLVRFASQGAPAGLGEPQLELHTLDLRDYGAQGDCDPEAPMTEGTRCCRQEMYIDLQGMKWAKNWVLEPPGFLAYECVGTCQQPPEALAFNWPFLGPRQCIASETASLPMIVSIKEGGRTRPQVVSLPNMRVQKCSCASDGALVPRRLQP
Albumin (Bos taurus), sequence (P02769 whole entry, looked up): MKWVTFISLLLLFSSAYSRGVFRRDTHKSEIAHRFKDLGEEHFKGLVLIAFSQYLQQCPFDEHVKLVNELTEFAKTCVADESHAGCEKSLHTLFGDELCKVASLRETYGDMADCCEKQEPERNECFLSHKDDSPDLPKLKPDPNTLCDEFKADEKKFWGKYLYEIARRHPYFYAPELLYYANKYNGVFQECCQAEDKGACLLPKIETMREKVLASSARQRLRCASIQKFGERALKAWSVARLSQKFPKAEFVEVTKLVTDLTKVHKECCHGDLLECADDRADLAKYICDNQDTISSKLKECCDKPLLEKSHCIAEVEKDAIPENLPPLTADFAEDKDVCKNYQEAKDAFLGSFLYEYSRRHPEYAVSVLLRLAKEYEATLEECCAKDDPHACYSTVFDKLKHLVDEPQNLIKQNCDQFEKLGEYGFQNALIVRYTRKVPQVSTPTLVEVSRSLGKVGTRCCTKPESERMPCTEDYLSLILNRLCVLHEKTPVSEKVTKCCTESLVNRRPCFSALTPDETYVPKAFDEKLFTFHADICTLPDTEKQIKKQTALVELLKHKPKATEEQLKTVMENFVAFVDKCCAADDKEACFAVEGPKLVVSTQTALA
Torsin-1A-interacting protein 1 (Homo sapiens), sequence (Q5JTV8 whole entry, looked up): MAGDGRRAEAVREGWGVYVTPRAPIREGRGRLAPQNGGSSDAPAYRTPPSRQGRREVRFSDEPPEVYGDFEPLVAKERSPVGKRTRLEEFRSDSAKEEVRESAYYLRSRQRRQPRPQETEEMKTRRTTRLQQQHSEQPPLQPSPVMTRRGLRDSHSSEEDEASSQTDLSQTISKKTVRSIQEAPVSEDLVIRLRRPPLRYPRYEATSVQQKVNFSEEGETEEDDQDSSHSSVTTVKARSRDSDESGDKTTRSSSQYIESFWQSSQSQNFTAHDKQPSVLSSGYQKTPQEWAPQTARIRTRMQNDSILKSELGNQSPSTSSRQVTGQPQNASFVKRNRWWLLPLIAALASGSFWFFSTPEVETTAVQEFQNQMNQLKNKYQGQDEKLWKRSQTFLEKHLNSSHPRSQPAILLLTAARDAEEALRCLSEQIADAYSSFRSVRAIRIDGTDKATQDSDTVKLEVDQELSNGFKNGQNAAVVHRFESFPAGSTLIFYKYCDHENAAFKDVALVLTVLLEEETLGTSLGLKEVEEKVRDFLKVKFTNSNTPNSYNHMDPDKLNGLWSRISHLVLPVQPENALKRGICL
Alpha-bungarotoxin (Bungarus multicinctus), sequence (P60615 whole entry, looked up): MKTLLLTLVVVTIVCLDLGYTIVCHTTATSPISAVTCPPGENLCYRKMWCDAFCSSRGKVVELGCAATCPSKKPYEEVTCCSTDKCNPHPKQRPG

Structure (SMILES) | composite z-score [1] | z-score [2] | composite z-score [3] | composite z-score [4] | composite z-score [5] | composite z-score [6] | composite z-score [7] | composite z-score [8] | composite z-score [9] | composite z-score [10] | composite z-score [11] | composite Z-score [12] | composite z-score [13] | composite z-score [14] | composite z-score [15] | composite z-score [16] | composite z-score [17] | composite z-score [18] | composite z-score [19] | composite z-score [20]
[N-]=[N+]=NCc1ccccc1C[C@@]1(C(N)=O)N=C(c2ccc(OCCCO)cc2)O[C@@H]1c1ccccc1 | 1.43 | -1.74 | -1.41 | 1.85 | 0.989 | -0.0417 | -0.0035 | -0.071 | 2.07 | 2.33 | 1.09 | 0.294 (inactive) | 0.0762 | 0.0341 | 0.693 | 2.83 | 0.368 | 1.3 | -1.38 | 0.341
O=C1OCCC/C=C\[C@H]2OC34C=CCN(c5ccc6ccccc6c5)C(=O)[C@H]3N(CCO)C(=O)[C@@H]4C12 (stereo not given in full) | -0.983 | -0.0164 | -1.2 | 0.0755 | 0.903 | -0.154 | -0.0533 | -0.0631 | -0.399 | -1.95 | -1.75 | 0.278 (inactive) | -0.355 | -0.213 | 0.959 | -0.237 | 1.48 | -0.359 | -2.13 | -1.39
COCCOC(=O)N1C(=O)[C@@]2(c3ccccc31)[C@H](C(=O)NC[C@H](O)c1ccccc1)[C@H]1C(=O)O[C@H](c3ccccc3)[C@H](c3ccccc3)N1[C@@H]2c1ccc(O)cc1 | 1.44 | -0.986 | 0.768 | 0.573 | -0.522 | -0.0072 | 0.209 | 0.39 | 1.21 | 1.78 | -0.411 | 0.244 (inactive) | -0.198 | 0.0377 | 0.432 | 2.28 | 0.236 | 1.3 | 1.04 | 1.12
[N-]=[N+]=Nc1ccccc1[C@@H]1OC(c2ccc(OCCCO)cc2)=N[C@]1(Cc1ccccc1)C(=O)N1CCCCC1 | 1.46 | -2.57 | 0.0418 | 1.43 | 0.748 | 0.0484 | 0.337 | 1.37 | 1.57 | 1.25 | 0.712 | 0.254 (inactive) | 0.22 | -0.108 | 0.415 | 1.94 | 1.36 | 1.29 | -0.365 | 0.948
CO[C@H]1O[C@H](CO)[C@@H](OC(=O)Nc2ccccc2)[C@H](OC(=O)c2cc3ccccc3[nH]2)[C@H]1OC(=O)c1cc2ccccc2[nH]1 | 0.0679 | -2.05 | 0.165 | 0.204 | 0.47 | 0.0642 | 0.14 | -0.367 | 0.621 | 0.326 | 0.124 | 1.12 (inactive) | -0.0368 | -0.0166 | 0.793 | 0.68 | 0.94 | 0.396 | 0.132 | 0.282
CC1CC/C=C\[C@H]2OC34C=CCN(C(C)(C)C)C(=O)[C@H]3N(CCCCCO)C(=O)[C@@H]4C2C(=O)O1 (stereo not given in full) | -1.33 | 0.095 | -0.464 | -0.835 | -0.517 | -0.199 | -0.283 | -0.0105 | -0.348 | -1.25 | -0.0891 | -0.838 (inactive) | -0.219 | -0.153 | 0.887 | -0.658 | -0.55 | -0.883 | -1.34 | -2.1
CO[C@H]1O[C@H](CO)[C@@H](OC(=O)CCc2ccccc2)[C@@H]2OC(=O)[C@@H](Cc3ccccc3)C/C=C/C[C@H](Cc3ccccc3)C(=O)O[C@@H]12 | 1.3 | -1.97 | 0.0673 | 0.485 | 0.0529 | -0.0802 | 0.772 | 0.156 | -0.161 | 1.29 | 0.0544 | -0.0061 (inactive) | -0.0014 | -0.0861 | 0.116 | 0.88 | 0.338 | 1.13 | 0.0642 | 0.6
CC(=O)NCCCC[C@@H]1NC(=O)[C@@H]2C[C@H](C(=O)NCCCCCN)[C@H](c3ccc(O)cc3)N2C1=O | 1.32 | -0.663 | 1.31 | 0.331 | 0.711 | 0.258 | -0.0794 | -0.158 | 1.31 | 0.766 | 0.0285 | -0.0662 (inactive) | 0.237 | 0.0654 | 0.527 | 1.26 | 1.06 | 1.11 | 0.964 | 0.956
CC1CC/C=C\[C@H]2OC34C=CCN(C(C)C)C(=O)[C@H]3N(CCO)C(=O)[C@@H]4C2C(=O)O1 (stereo not given in full) | -0.21 | -0.566 | -1.6 | -0.377 | 0.0947 | -0.202 | 0.0062 | -0.0926 | -0.241 | -1.22 | -0.935 | -0.0467 (inactive) | -0.312 | -0.125 | 0.933 | -0.31 | 0.492 | -0.175 | -1.26 | -1.8
O=C1C2C=CC(C(O)c3cccc(O)c3)N(Nc3ccc([N+](=O)[O-])cc3)C2C(=O)N1c1ccccc1 (stereo not given) | 0.939 | -0.278 | 0.183 | 0.0968 | 0.219 | -0.0462 | 0.0022 | -0.163 | 0.26 | 1.13 | 0.477 | -0.335 (inactive) | 0.0116 | -0.0703 | 0.788 | 0.762 | 0.153 | 0.821 | -0.264 | 0.41
